Screen size: about 48,000 compounds; about 13,000 (27%) showed an effect of 50% or more. The list shows a part of the results.

Data on 33 compounds can be found in ChEMBL document CHEMBL3988442, “University of Dundee, Small-Polar-MMV Screening Library” (2021).

This assay deals with Wolbachia pipientis. Description: Anti-Wolbachia Cell-Based Screen. The format is functional. The arrangement: scale not given: in the data most compounds retested in dose-response had high values. As to conditions: 5 µM.
In the case of `COCC(=O)N1CCN(c2cc(-n3cccc3)nc(C)n2)CC1`, the “Percent Effect” value was determined as -19%. As for `O=C(c1sccc1Br)N1CCOCC1`, the figure is 7.49%; as for `Cc1cc(C(=O)N2Cc3ccccc3OC3(CCOCC3)C2)nc(N)n1`, -4.105%. The same measure for `Cc1cnn(CC2CCCCN2Cc2cc(C)on2)c1` (stereo not drawn): 27.16%; for `C1Cc2nc(CCNc3nc(C4CC4)nc4c3CCNCC4)sc2C1`: 0.8801%. Consider `CC(C)CN1CCn2c(COCc3cccnc3)nnc2C1.O=C(O)C(F)(F)F.O=C(O)C(F)(F)F`, for which the “Percent Effect” value amounted to -7.115%.

For `NC(=O)c1cccc(OCC(=O)N2CCCC(n3ccnc3)C2)c1` (stereo not drawn), the “Percent Effect” value came to 113%. As for `Cc1cccc(N2CCC(N3CCC4(CCCNC4=O)C3)CC2)c1C` (stereo not drawn), the figure is 11.3%; as for `CCNC(=O)NC1CCCN(c2ccc(C)cc2)C1=O` (stereo not drawn), -8.82%. `Cc1nc(C2CCCN2C(=O)Cn2cncn2)no1` (stereo not drawn): the “Percent Effect” value turned out to be 83.95%. On to `CC(=O)N1N=C(c2ccco2)OC1C(=O)N(CC(C)C)CC(C)C` (stereo not drawn), for which the “Percent Effect” value is recorded as 91.49%. The same measure for `Cn1ncc2ccc(C3CCCN(C(=O)Cc4cccs4)C3)nc21` (stereo not drawn): 73.59%; for `Cc1csc(N(C)C(=O)C2CC(=O)N(c3ccccc3F)C2)n1` (stereo not drawn): 1.281%. For `CO[C@H]1CNC[C@@H]1NC(=O)c1cc(C)nc2ccc(C)cc12`, the “Percent Effect” value is given as -4.766%. The same measure for `COc1ccccc1N1CCN(C(=O)Cn2nc(C)c(C)c2C)C(C)C1` (stereo not drawn): 5.362%.

With `Cc1cc(C)cc(C2(C(=O)NCC(C)CN3CCCC3=O)CC2)c1` (stereo not drawn), the “Percent Effect” value is given as 2.33%. As for `CN1CCC(Oc2ccc(NC(=O)c3ccccc3)cc2)CC1`, the figure is 6.259%. For `CCC(O)CN1CCN(C(=O)c2ccc(Cn3cccc3)cc2)CC1` (stereo not drawn), the “Percent Effect” value amounted to 90.26%.

Regarding `CN(C)Cc1ccc(C(=O)N2CCCC(n3cccn3)C2)cc1` (stereo not drawn), the “Percent Effect” value is on record as 13.31%. As for `COCCN1CCC(CNc2nc3ccccc3o2)CC1`, the figure is 8.013%; as for `COc1ccccc1C1(NCc2c(C)nc3c(C)cccn23)CCCC1.Cl`, 58.58%; as for `O=C(O)C(F)(F)F.O=C(c1ccc(O)cc1)N1C[C@@H]2CCN(c3cccnc3)C[C@@H]2C1`, 9.269%.

As to `CN(CCc1ccc2c(c1)CCO2)C1CCS(=O)(=O)CC1`, the “Percent Effect” value was -8.2%. As to `CC(C)c1cc(C(=O)N2CCCC2c2nc(-c3ccccc3)no2)[nH]n1` (stereo not drawn), the “Percent Effect” value is -1.356%. In the case of `CC(C)c1cc(C(=O)N2CCC3(CCc4ccccc4C(=O)N3)C2)on1` (stereo not drawn), the “Percent Effect” value is reported as 142.6%. As for `CN(CC(=O)Nc1nc2c(s1)CCCCCC2)C(=O)c1ccco1`, the figure is -14.29%. As for `Cc1cc(C)n(CC2(CNC(=O)C(c3ccccc3F)N(C)C)CC2)n1` (stereo not drawn), the figure is -12.38%. Turning to `O=S1(=O)NC2(CCCN(Cc3ccc(Cl)cc3)C2)COc2ccccc21` (stereo not drawn), the “Percent Effect” value turned out to be 134.9%. The same measure for `CC(=O)N1[C@H](Cn2cncn2)C[C@@H]2CN(S(C)(=O)=O)CC[C@@H]21`: -6.775%; for `Cc1cc(C)n(C2CN(C(=O)c3cn4ccsc4n3)C2)n1`: -20.57%. As for `CN(Cc1csc(-c2cccs2)n1)C(=O)CN1CCOC1=O`, the figure is 19.54%; as for `CCC(CNC(=O)c1ccccc1OC)N1CCc2ccccc2C1` (stereo not drawn), 13.81%; as for `Cc1ccc(NC2CCN(C(=O)CCCc3cccs3)CC2)nn1`, 117.7%.
